The values below come from PubChem BioAssay (NCI).

Some test systems named below: HCT-15 colon; HT29 colon; SNB-75 CNS; SNB-19 CNS; U251 CNS; PC-3 prostate; SK-MEL-5 melanoma; UACC-62 melanoma; LOX IMVI melanoma; SK-MEL-28 melanoma; SK-MEL-2 melanoma; EKVX NSCLC; SN12C renal; UO-31 renal; TK-10 renal; ACHN renal; A498 renal; CCRF-CEM leukemia; MOLT-4 leukemia; SR leukemia.
Common to all, as to assay: NCI-60 one-dose screen, 48 h (100 = growth as untreated, 0 = no growth, -100 = all killed)
Conditions in all cases: 10 µM unless noted

Compounds without any hit were thinned out: in the full panel of roughly 83,000, 20% have a hit.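 Assay: single dose, 48 h. Readout: percent growth (0 = no net growth; negative = cell death). Active: <10.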 Values without a mark were called inactive. Activity calls are given as the source filed them.

As for `Cc1cccc(C)c1NCc1nnc(-c2ccco2)o1`, the growth is 103% in the experiment with HCT-15 colon; 93.9% in the experiment on HT29 colon; 85.5% in the experiment with SNB-75 CNS; 101% in the experiment with SNB-19 CNS; 96.9% with U251 CNS; 81% in the experiment with PC-3 prostate. For the same molecule, the growth is 96.3% in the experiment with SK-MEL-5 melanoma; 90.1% in the experiment with UACC-62 melanoma; 93.5% in the experiment with LOX IMVI melanoma; 110% in the experiment on SK-MEL-28 melanoma; 100% with SK-MEL-2 melanoma; 81.5% in the experiment with EKVX NSCLC. Moreover, the growth in the experiment on SN12C renal is 94.8%; in the experiment on UO-31 renal, 65.1%; in the experiment with TK-10 renal it was 123%; with ACHN renal it was 101%; with A498 renal, 96.5%; with CCRF-CEM leukemia, 91.4%. In addition, the results for the growth in the experiment with MOLT-4 leukemia and in the experiment on SR leukemia were 88.8% and 85.7%, respectively.

As to `CC(=O)Nc1nc2c(c(N)c1C#N)C(c1cccc(Cl)c1)C1=C(CCCC1=O)N2c1sc2c(c1C#N)CCCC2` (stereo not given), the growth is 30.1% in the experiment on HCT-15 colon; 29.4% with HT29 colon; 81% in the experiment with SNB-75 CNS; 69.7% with SNB-19 CNS; 42.3% in the experiment on U251 CNS; 20.8% in the experiment with PC-3 prostate. For the same molecule, the growth is 61.5% with SK-MEL-5 melanoma; 59.8% in the experiment with UACC-62 melanoma; 51.5% in the experiment on LOX IMVI melanoma; 82.4% with SK-MEL-28 melanoma; 55.5% with SK-MEL-2 melanoma; 35.9% with EKVX NSCLC. Besides, the growth in the experiment on SN12C renal is 52.3%; with UO-31 renal it was 37.1%; in the experiment with TK-10 renal, 44.5%; with ACHN renal, 53.3%; with A498 renal it was 62.4%; in the experiment with CCRF-CEM leukemia, 50.4%. Further, the growth is 12.6% in the experiment with MOLT-4 leukemia and 26% in the experiment on SR leukemia.

As for `C/C(=N/Nc1nc2ccccc2n1C)c1ccccn1`, the growth with HCT-15 colon was 25.3%; in the experiment on HT29 colon it was 14.7%; in the experiment with SNB-75 CNS, 28%; with SNB-19 CNS it was 15.2%; in the experiment on U251 CNS, 0.141% (active); in the experiment with PC-3 prostate it was 19.1%. Further, the growth in the experiment with SK-MEL-5 melanoma is -6.67% (active); with UACC-62 melanoma, -26.5% (active); in the experiment on LOX IMVI melanoma, -39.4% (active); in the experiment with SK-MEL-28 melanoma, 27.6%; in the experiment with SK-MEL-2 melanoma, 39.8%; in the experiment with EKVX NSCLC it was 6.63% (active). Besides, the growth with SN12C renal was 10.1%; in the experiment with UO-31 renal, -16.4% (active); in the experiment with TK-10 renal, 36.8%; with ACHN renal, 10.3%; with A498 renal it was -29.8% (active); in the experiment on CCRF-CEM leukemia, -6.15% (active). Also, the growth in the experiment with MOLT-4 leukemia is 1.82% (active); in the experiment with SR leukemia, 3.01% (active).

As to `O=C1c2ccccc2C(=O)c2c1oc1c2c(=O)[nH]c2ccccc21`, the growth is 44.7% in the experiment on HCT-15 colon; 103% with HT29 colon; 113% in the experiment with SNB-75 CNS; 104% in the experiment on SNB-19 CNS; 79% in the experiment on U251 CNS; 65.5% in the experiment with PC-3 prostate. The growth in the experiment on SK-MEL-5 melanoma was 79.7%; with UACC-62 melanoma, 88.7%; in the experiment with LOX IMVI melanoma, 56.1%; with SK-MEL-28 melanoma, 112%; in the experiment on SK-MEL-2 melanoma, 76.9%; in the experiment with EKVX NSCLC, 27.4%. Moreover, the growth in the experiment on SN12C renal was 70.4%; with UO-31 renal it was 60.4%; in the experiment on TK-10 renal it was 97.5%; in the experiment on ACHN renal it was 65.7%; in the experiment on A498 renal, 104%; in the experiment with CCRF-CEM leukemia it was 20.7%. Further, the growth is 5.55% (active) in the experiment on MOLT-4 leukemia and 43.8% in the experiment on SR leukemia.

With `C#CC[C@@H]1C[C@]2(C)[C@H]3CC[C@@H]4[C@H]5[C@H](C(=C)C)CC[C@]5(C(=O)O)CC[C@@]4(C)[C@]3(C)CC[C@H]2C(C)(C)[C@H]1O`, the growth in the experiment with HCT-15 colon was 32%; in the experiment with HT29 colon it was 35.9%; with SNB-75 CNS, -8.42% (active); in the experiment on SNB-19 CNS, 56.8%; in the experiment with U251 CNS, 26.3%; in the experiment on PC-3 prostate, 4.77% (active). The growth in the experiment with SK-MEL-5 melanoma is 74.5%; in the experiment on UACC-62 melanoma, 72.2%; with LOX IMVI melanoma, 44.3%; with SK-MEL-28 melanoma, 92%; in the experiment with SK-MEL-2 melanoma, 80.3%; with EKVX NSCLC, 55.4%. For the same molecule, the growth in the experiment on SN12C renal is 39.3%; with UO-31 renal it was 23.5%; in the experiment with TK-10 renal, 85.7%; in the experiment with ACHN renal it was 6.77% (active); in the experiment on A498 renal, 82.7%; with CCRF-CEM leukemia it was 34.1%. The growth was 26.8% in the experiment with MOLT-4 leukemia and 45.5% in the experiment on SR leukemia.

On to `N#Cc1ccc(C2C3=C(CCCC3=O)OC3=C2C(=O)c2ccccc2C3=O)cc1` (stereo not given), for which the growth with HCT-15 colon was 74.5%; in the experiment on HT29 colon it was 97.1%; in the experiment with SNB-75 CNS it was 62.6%; in the experiment on SNB-19 CNS, 105%; in the experiment with U251 CNS, 70%; in the experiment with PC-3 prostate it was 72.6%. In addition, the growth was 61.1% in the experiment on SK-MEL-5 melanoma; 35.1% in the experiment on UACC-62 melanoma; 9.4% (active) with LOX IMVI melanoma; 112% in the experiment with SK-MEL-28 melanoma; 43.7% in the experiment with SK-MEL-2 melanoma; 63.1% in the experiment on EKVX NSCLC. Further, the growth in the experiment with SN12C renal was 12.6%; in the experiment on UO-31 renal, 85.8%; in the experiment with TK-10 renal, 99.7%; in the experiment on ACHN renal it was 66.7%; with A498 renal, 109%; in the experiment on CCRF-CEM leukemia, 15.8%. The growth with MOLT-4 leukemia is -6.58% (active); in the experiment on SR leukemia it was 60.9%.

On to `CCc1c(C(=O)N[C@@H](C(=O)OCc2ccccc2)C(C)O)[nH]c2ccc(Cl)cc12` (stereo not given in full), for which the growth was 79.3% in the experiment on HCT-15 colon; 72.8% with HT29 colon; 19.9% in the experiment with SNB-75 CNS; 83.6% with SNB-19 CNS; 36.3% in the experiment with U251 CNS; 82.1% in the experiment with PC-3 prostate. Moreover, the growth in the experiment with SK-MEL-5 melanoma is 84.1%; in the experiment on UACC-62 melanoma, 91.4%; in the experiment on LOX IMVI melanoma, 81.1%; in the experiment with SK-MEL-28 melanoma, 100%; in the experiment on SK-MEL-2 melanoma it was 106%; in the experiment on EKVX NSCLC it was 73.8%. Besides, the growth in the experiment on SN12C renal is 66.6%; in the experiment with UO-31 renal it was 11.7%; with TK-10 renal, 33.6%; in the experiment on ACHN renal, 8.62% (active); in the experiment with A498 renal, 67.7%; in the experiment on CCRF-CEM leukemia it was 79.6%. For the same molecule, the growth in the experiment on MOLT-4 leukemia was 91.5%; in the experiment on SR leukemia it was 35.1%.

For the molecule `CC1(C)Cc2c(Br)c(Br)c(Br)c(OCC(O)CN3CCOCC3)c2O1` (stereo not given), the growth in the experiment with HCT-15 colon was 88.2%; in the experiment on HT29 colon, 64.6%; in the experiment on SNB-75 CNS, 94%; with SNB-19 CNS it was 100%; in the experiment on U251 CNS it was 93.5%; in the experiment with PC-3 prostate it was 9.22% (active). Besides, the growth is 66.5% in the experiment with SK-MEL-5 melanoma; 94.6% in the experiment with UACC-62 melanoma; 87.1% in the experiment on LOX IMVI melanoma; 137% in the experiment on SK-MEL-28 melanoma; -46.5% (active) in the experiment with SK-MEL-2 melanoma; 102% in the experiment with EKVX NSCLC. For the same molecule, the growth in the experiment on SN12C renal is 104%; in the experiment on UO-31 renal, -87.3% (active); in the experiment with TK-10 renal, 67%; in the experiment on ACHN renal it was 93.4%; in the experiment on A498 renal, 84.3%; with CCRF-CEM leukemia, 9.89% (active). For the same molecule, the growth with MOLT-4 leukemia was 40.1%; with SR leukemia, 24.9%.
